# The list is not random: actives were taken first. Their share in the collection is about 5.5%.
# MBNL1-CUG inh: qHTS Assay for Inhibitors of MBNL1-poly(CUG) RNA binding. TR-FRET MBNL1-His/biotin-(CUG)12 binding, 665/545 ratio. Potency, µM (titrated, usually from 57.5 µM), without a hit: at the highest dose activity change, negative = inhibition, hits mostly inhibitors. 280,000 tested, 0.036% active; active = well fitted inhibition curve with a large enough effect in the signal ratio, with a control signal flat, not every such curve was filed as active; inconclusive = small, poorly fitted or top-dose-only effect, or effect the other way, or a change in a side signal; inactive = no such curve, though single readings can be large or run the other way; the % refers to the signal ratio; also: potency is read from the fitted curve at half-maximal effect; % is scaled to controls: 0 for no effect and ±100 for the full control effect
# Target sequence (Q9NR56 whole entry, looked up): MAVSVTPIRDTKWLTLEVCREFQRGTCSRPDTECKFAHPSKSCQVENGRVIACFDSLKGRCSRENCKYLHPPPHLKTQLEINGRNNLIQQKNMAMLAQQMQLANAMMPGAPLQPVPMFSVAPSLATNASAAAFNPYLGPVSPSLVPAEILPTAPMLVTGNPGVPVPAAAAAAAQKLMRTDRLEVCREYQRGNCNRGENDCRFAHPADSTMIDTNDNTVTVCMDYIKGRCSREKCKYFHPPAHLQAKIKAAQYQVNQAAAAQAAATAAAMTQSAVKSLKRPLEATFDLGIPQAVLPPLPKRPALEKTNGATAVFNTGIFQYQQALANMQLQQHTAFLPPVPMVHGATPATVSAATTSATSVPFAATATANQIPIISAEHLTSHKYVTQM
#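 Inhibition of protein-RNA binding appears as loss of TR-FRET between terbium anti-His antibody on MBNL1-His and streptavidin-XL665 on biotin-(CUG)12. Activity is normalized to buffer-only and uninhibited-complex controls.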
# CBFb-RUNX1 inh: qHTS Assay for Compounds Blocking the Interaction Between CBF-beta and RUNX1 for the Treatment of Acute Myeloid Leukemia | Potency, µM (top dose mostly 59.8 µM), without a hit: at the top dose activity, negative = inhibition, actives largely listed as inhibitors | 230,000 tested, under 10 active | AlphaScreen CBFb-His/RUNX1-biotin binding, biochemical | AID 1477, 2009; also: % of control where 0% means no effect
#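 CBF-beta (His) and RUNX1 (biotin), 30 nM each; 20 min preassociation; + compound, 15 min; + beads 50 ng each (Ni, streptavidin), 90 min; RT; AlphaScreen read.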
# RORgamma inh: qHTS for inhibitors of ROR gamma transcriptional activity; Potency, µM (top dose mostly 53.6 µM), inactives show at the highest dose activity change, negative = inhibition, hits mostly inhibitors; 310,000 tested, 5.4% active; Nuclear receptor ROR-gamma (Mus musculus), P51450; Drosophila S2 Gal4-RORgamma UAS-luciferase reporter, 20 h; also: potency is read from the fitted curve at half-maximal effect; % is scaled to controls: 0 for no effect and ±100 for the full control effect; nearly all actives have a fitted effect of over 60% in size
#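 Luminescence from a UAS-regulated Photinus luciferase reporter in stably transfected Drosophila Schneider cells is measured; decreased signal marks ROR gamma inhibition. Fusion expression is induced by 700 uM copper sulfate for 20 hr.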
# Six1-Eya2 inh: qHTS Assay for Inhibitors of the Six1/Eya2 Interaction. AlphaScreen GST-Six1/His-Eya2 binding, biochemical; hits give low values. activity change, % (concentration not given with the values). 360,000 tested, 0.56% active. AID 651725, 2012; in the data active = activity change below about -65%; inconclusive = mostly about -30% to -63%; also: % is scaled to controls: 0 for no effect and ±100 for the full control effect
#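 Six1/Eya2 binding was read as AlphaScreen signal after compounds were pinned into GST-Six1 plus His-tagged Eya2 (5X stock 250/500 nM) in pH 8.0 Tris/NaCl/TCEP buffer, beads added, then incubated 1 h, 37 C, dark.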
# VP16 counter: VP16 counterscreen qHTS for inhibitors of ROR gamma transcriptional activity; Potency, µM (highest dose often 53.6 µM), for the others: at the top dose activity, negative = inhibition, usual class: inhibitors; 310,000 tested, 3.5% active; AID 2546, 2010; Drosophila S2 Gal4-VP16 UAS-luciferase, luminescence, 20 h;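 also: Gal4-VP16 expression switched on by copper sulfate through the metallothionein promoter; potency is read from the fitted curve at half-maximal effect; % is scaled to controls: 0 for no effect and ±100 for the full control effect; nearly all actives have a fitted effect of over 50% in size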
# CtBP-E1A blk: qHTS Assay for Inhibitors of the CtBP/E1A Interaction; activity change, % (concentration not given with the values); AlphaScreen GST-E1A/His-CtBP binding, 1536-well; hits give low values; 340,000 tested, 0.49% active; CtBP / adenovirus E1A interaction (AlphaScreen); in the data active = activity change below about -65%; inconclusive = mostly about -30% to -63%; also: % is scaled to controls: 0 for no effect and ±100 for the full control effect
#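 Homogeneous bead-based format: GST-tagged E1A captured on glutathione donor beads, His-tagged CtBP on nickel acceptor beads; compounds precede bead addition by 2 h at 37 °C.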
# * marks the source's active call; other numbers are inactive results; ? = inconclusive; . = not tested or not shown; [ ] = dose if it differs, or a comment. Unless noted, calls follow the shape of the dose curve; as a rule, active = well fitted curve in the direction sought with a large enough effect; inconclusive = small, poorly fitted or top-dose-only effect, or another doubt; inactive = no such curve, though single readings can be large; an effect the other way counts as inactive or inconclusive.
SMILES,MBNL1-CUG inh,CBFb-RUNX1 inh,RORgamma inh,Six1-Eya2 inh,VP16 counter,CtBP-E1A blk
Cc1ccc(SCC(=O)NCCc2ccc(F)cc2)cc1,-4%,.,-14%,2,5%,.
NS(=O)(=O)c1ccc(CCNC(=O)CN2CCN(S(=O)(=O)c3ccccc3F)CC2)cc1,.,.,.,9,.,1
O=S(=O)(c1ccccc1)N1CCN(C(=S)Nc2ccc(F)cc2)CC1,.,5%,-15%[10 µM],2,2%,5
O=C(O)/C(=C\c1ccccc1OC(F)F)Sc1nnc(-c2ccc(F)cc2)o1,16%,-5%,8%,-3,-8%,-10
CC(C(=O)NC1CCCC1)n1c(-c2ccccn2)nc2ccccc21 (configuration not stated),.,.,.,-21,.,-9
CCCCCCn1c2c(c(=N)c3c1CCC3)CCC2,4%,11%,11µM*,-10,11µM*,-12
COc1cccc(N=c2oc3ccc(OC)cc3cc2-c2nc3ccccc3[nH]2)c1,16%,-1%,14µM*,-1,-26%,-11
CC1CCCC(CC(N)=O)CC1 (configuration not stated),.,.,.,5,.,7
O=C(NNc1nc(Nc2ccccc2)nc(N2CCOCC2)n1)Nc1ccc(Cl)cc1,.,-6%,1.8µM*,4,5.6µM*,-14
CCC(=O)c1ccc(OCC(=O)OCC(=O)NCC2CCCO2)cc1 (configuration not stated),-2%,.,-6%,-2,-11%,-3
Cc1cc(C)cc(C(=O)NCC(=O)OCC(=O)NC2CCCc3ccccc32)c1 (configuration not stated),.,.,.,10,.,-2
COc1ccc(-c2csc(NC(=O)c3ccccc3NS(=O)(=O)c3ccc(F)c(F)c3)n2)cc1,-2%,-5%,5.6µM*,-12,4µM*,-1
CCOC(=O)c1c(NC(=O)C(=O)N/N=C/c2ccccc2O)sc2c1CCCCC2,?,-1%,1µM*,7,1.3µM*,1
NC(=S)N=Nc1c(O)n(CC(=O)Nc2ccccc2)c2ccccc12,3%,.,?,-3,-15%,2
CCCn1c(NC(=O)c2ccccc2Br)nc2ccccc21,-1%,-4%,0.35µM*,-4,2.8µM*,6
Cc1ccc2nc(NC(=O)CSCC(=O)OCC(=O)c3ccccc3)sc2c1,.,2%,5µM*,1,2.2µM*,5
S=c1[nH]nc(Cc2noc3ccccc23)n1-c1ccc(Cl)cc1,8%,-9%,?,6,-8%,0
Oc1ccc(Br)cc1-c1cc(-c2ccccc2Cl)[nH]n1,1%,9%,2.8µM*,4,-28%,-2
Cc1cc(S(=O)(=O)NCc2ccccc2)ccc1OCC(=O)Nc1cccc([N+](=O)[O-])c1,.,-15%,34%,0,11µM*,3
Cc1oc(-c2ccc3c(c2)OCCO3)cc1C(=O)O,0%,-9%,0.89µM*,-6,1.4µM*,-19
CN(C)CCN(C)C1CN(C2CCCC2)S(=O)(=O)C1 (configuration not stated),.,.,.,-6,.,1
CCc1ccc(N2CN(Cc3ccco3)CNC2=S)cc1,.,1%,3.5µM*,-8,?,2
COc1ccc(C(=O)/C=C/c2ccc(OC(=O)c3cc(OC)c(OC)c(OC)c3)cc2)cc1,5%,0%,1.8µM*,1,7.1µM*,8
COc1cccc(OC)c1C(=O)NC(=S)NCc1ccccc1,-11%,0%,10µM*,3,?,0
CCN(C1CCCCC1)S(=O)(=O)c1ccc(S(=O)(=O)NCCc2ccncc2)cc1,-1%,-5%,?,6,-8%,6
Cc1cc(/C=N/NC(=O)C(O)(c2ccccc2)c2ccccc2)c(C)n1-c1ccc(C(=O)O)cc1,-5%,?,11µM*,-1,?,-13

# Screens as filed in PubChem BioAssay.
